# Assay outcomes (PubChem BioAssay)
# NR5A2 inv ag: NR5A2 inverse agonism in reporter assay; O00482; HEK293T StAR-luciferase reporter, LRH-1 transfected, 24 h; AID 602396; inhibition, % at 3.6 µM; 0.13% of 360,000 active;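 active = inhibition above the mean inhibition of all tested compounds plus 3 SD, cut at about 73% in these data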;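 note: 0% = DMSO wells and 100% = reporter-only cells lacking LRH-1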
# NCOA3 inh: inhibits human SRC3 coactivator; HEK293 GAL4-SRC3 luciferase reporter, luminescence; inhibition, % at 3.6 µM; 0.17% of 360,000 active; AID 588352;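 active = inhibition above a per-campaign cutoff, the mean of all compounds plus 3 SD, cut at about 60% in these data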;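 note: 0% = DMSO-treated cells and 100% = gossypol-treated cells at 36 µM; higher means less SRC3-driven luciferase light from the GAL4 reporter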
# SRC1 inh: inhibitors of human steroid receptor coactivator 1 (SRC1) | inhibition, % at 3.6 µM | HEK293 GAL4-SRC1 luciferase reporter, luminescence | 0.12% of 360,000 active;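 active = inhibition above the campaign mean plus 3 SD, with each screening campaign given its own cutoff, cut at about 60% in these data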;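 note: 0% = DMSO treated cells and 100% = gossypol at 36 µM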
# NCOA2 inhibitor: inhibits human steroid receptor coactivator 2. Q15596. AID 651957. HEK293 GAL4-SRC2 luciferase reporter, luminescence. 0.17% of 370,000 active. inhibition, % at 9 µM;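 active = inhibition above the mean inhibition of all tested compounds plus 3 SD, set per campaign, cut at about 52% in these data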;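 note: 0% = DMSO treated cells and 100% = cells given Gossypol at 36 µM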
# GalR3 antag: antagonists of human GalR3; HEK293 GalR3-CNG cAMP membrane potential fluorescence; galR3 body fused to GalR1 C-terminus; 0.44% of 360,000 active; inhibition, % at 3 µM; O60755;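 active = inhibition above the screen-wide average plus 3 SD, cut at about 13% in these data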;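 note: forskolin and galanin both at EC90 stimulate the cells; cAMP rise reported by CNG channel membrane potential dye signal; 0% = forskolin plus galanin with DMSO and 100% = forskolin alone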
# Target sequence (O60755 1-299 limits assumed): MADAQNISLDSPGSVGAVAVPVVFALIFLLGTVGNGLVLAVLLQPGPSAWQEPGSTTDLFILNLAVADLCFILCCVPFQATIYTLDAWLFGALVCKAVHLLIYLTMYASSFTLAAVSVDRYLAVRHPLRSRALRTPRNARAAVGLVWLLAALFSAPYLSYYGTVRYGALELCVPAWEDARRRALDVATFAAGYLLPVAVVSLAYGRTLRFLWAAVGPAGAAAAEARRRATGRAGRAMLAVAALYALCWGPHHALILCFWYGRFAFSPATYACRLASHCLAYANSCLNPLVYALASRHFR
# COUP-TFII inh: NR2F2 (human) inhibition, primary screen | 0.7% of 370,000 active | HEK293T NGFI-A luciferase reporter, luminescence | inhibition, % at 8.6 µM;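 active = inhibition above a per-plate cutoff, mean inhibition of test wells between control levels plus 3 SD, cut at about 38% in these data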;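 note: cells cotransfected with COUP-TFII expression vector driving the NGFI-A reporter; 0% = median of COUP-TF2 test wells and 100% = reporter-only cells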
# Target sequence (P24468 whole entry, looked up): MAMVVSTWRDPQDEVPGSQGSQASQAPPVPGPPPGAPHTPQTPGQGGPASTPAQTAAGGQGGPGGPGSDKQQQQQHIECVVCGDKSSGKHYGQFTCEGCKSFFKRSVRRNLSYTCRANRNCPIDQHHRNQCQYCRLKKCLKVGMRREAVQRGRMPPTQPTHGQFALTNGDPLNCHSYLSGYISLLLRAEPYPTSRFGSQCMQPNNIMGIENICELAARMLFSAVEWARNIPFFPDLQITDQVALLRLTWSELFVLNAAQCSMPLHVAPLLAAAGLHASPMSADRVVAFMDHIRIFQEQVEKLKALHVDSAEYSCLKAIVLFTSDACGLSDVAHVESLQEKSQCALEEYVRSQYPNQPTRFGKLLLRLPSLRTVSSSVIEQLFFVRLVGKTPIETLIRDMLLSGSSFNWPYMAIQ
# GalR3 conf: confirmation of human galanin receptor 3 antagonists; shares compounds with GalR3 antag; HEK293 GalR3 CNG cAMP biosensor, membrane potential fluorescence; galR3 fused to GalR1 carboxy tail; challenged with forskolin and galanin at EC90; inhibition, % at 3 µM; 59% of 1,600 active; AID 652245;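 active = inhibition above the primary screen's cutoff, the mean inhibition of all screened compounds plus 3 SD, cut at about 13% in these data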;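 note: 0% = forskolin plus galanin and 100% = forskolin alone with DMSO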
# CNG parental: acts as nonspecific agonist in parental HEK-CNG cells | activation, % at 3 µM | shares compounds with GalR3 antag | 10% of 1,600 active | HEK293-CNG parental cells, cAMP membrane potential fluorescence; normalised: DMSO wells 0%, forskolin wells 100%; in the data active = activation above about 1.3%
# Numbers without * were called inactive; / = no result shown. Only some compounds are listed: those with a hit (about 1.1% of all), similar ones and a draw of the others.
SMILES,NR5A2 inv ag,NCOA3 inh,SRC1 inh,NCOA2 inhibitor,GalR3 antag,COUP-TFII inh,GalR3 conf,CNG parental
COc1cc(-c2[nH]nc3c2C(c2ccoc2)C(C#N)=C(N)O3)cc(OC)c1OC (stereo not drawn),15.9,-2.2,-8.7,-9.4,18.5*,-11.9,1.5,0.2
CCCc1cc(=O)[nH]c(SCC(=O)c2c(C)[nH]c3ccccc23)n1,-2.6,15.8,5.7,-22.9,16.6*,0.7,3.8,1.7*
CN[C@H]1C[C@@H](c2ccccc2Br)N(C(C)=O)C[C@H]1CO,/,/,/,8.9,-6.5,3.9,/,/
CN1C(=O)C[C@@](C#N)(C(=O)NCc2ccc3c(c2)OCO3)[C@H]1c1ccccc1,/,/,/,4.0,/,-0.5,/,/
COC(=O)C1CN(Cc2ccccc2)CCS(=O)(=O)N1Cc1ccc(C(F)(F)F)cc1 (stereo not drawn),/,/,/,-2.2,/,13.7,/,/
CN(CCO)c1cc(Sc2nc3ccccc3s2)c2nonc2c1[N+](=O)[O-],-28.3,-27.9,3.8,-42.8,27.8*,19.1,50.8*,0.6
C#CCCN([C@@H](CC(C)C)C(=O)OC)S(=O)(=O)c1ccc(F)cc1Br,/,/,/,0.6,/,1.3,/,/
COc1cccc(C2=NOC(C(=O)NCC3CCCO3)C2)c1 (stereo not drawn),-7.8,10.0,-4.9,-10.1,35.1*,-10.0,7.5,-0.1
Cn1cccc1C(=O)N1CCN(S(=O)(=O)c2ccc(Br)s2)CC1,/,/,/,-5.3,/,-5.0,/,/
COc1ccc(N2CCN(C(=O)c3ccc(NS(=O)(=O)c4cccc(F)c4)cc3)CC2)cc1,12.4,5.7,0.5,-3.9,-6.7,10.9,/,/
CC(=O)Nc1ccc(OCC(O)Cn2c3ccccc3c3ccccc32)c(C)c1 (stereo not drawn),16.2,36.9,5.9,10.8,14.5*,29.4,41.4*,-1.6
CCS(=O)c1ccccc1C(=O)OCC(=O)Nc1cccc(S(=O)(=O)N2CCCCC2)c1 (stereo not drawn),23.0,17.5,9.2,-0.2,91.7*,25.4,96.0*,-0.3
CC(=O)C1=C(C)NC(=S)NC1c1ccc(F)cc1 (stereo not drawn),/,/,/,-1.4,-5.4,10.8,/,/
Cc1ccccc1C(=O)N1CCC(C(=O)Nc2cccc(S(=O)(=O)N3CCCCC3)c2)CC1,9.8,-0.2,5.9,10.3,-2.6,33.5,/,/
CC(C)C[C@@H]1COc2cccc(N3CCCC3)c2S(=O)(=O)N1,/,/,/,-19.7,-6.2,-2.7,/,/
O=[N+]([O-])c1cccc(C2=NCCC(c3ccccc3)O2)c1 (stereo not drawn),-20.6,-15.0,1.9,-19.0,22.0*,-55.2,4.1,0.1
CCCCn1c(-c2nonc2NC(=O)c2ccccc2Cl)nc2ccccc21,7.7,-51.8,2.6,-0.2,19.4*,-4.4,-0.4,0.2
O=C(NNC(=S)NC(=O)c1ccccc1[N+](=O)[O-])c1ccccc1O,9.6,8.0,-0.2,15.1,30.7*,-1.4,-4.1,0.2
O=C(CSc1nnc(-c2ccncc2)n1-c1ccc(Cl)cc1)c1ccc(Cl)c(Cl)c1,/,/,/,11.2,/,-0.6,/,/
S=c1[nH]nc(-c2n[nH]c3c2CCC3)n1N=Cc1c[nH]c2ccccc12,/,/,/,5.3,/,-1.6,/,/
CCCc1ccc(C(=O)NC(=O)c2ccccc2O)cc1,-61.2,-22.3,-39.5,-12.3,13.3*,-18.6,48.6*,-0.7
CCN(CC)CCCNc1cc2n(c(=O)n1)CCc1cc(OC)c(OC)cc1-2,-1.6,-15.1,-12.0,-10.2,-2.8,-13.0,/,/
COc1cc2c(cc1OC)-c1cc(Nc3ccccc3Br)nc(=O)n1CC2,18.1,-37.5,-25.9,-31.5,48.9*,-34.7,60.7*,1.2
CS(=O)(=O)N1CCN(c2ccc([N+](=O)[O-])cc2C(F)(F)F)CC1,18.9,17.9,1.1,-16.7,17.6*,-0.5,13.6*,-0.1
CN1CCCCC(NC(=O)c2ccc(F)cc2)C1=O (stereo not drawn),/,/,/,10.6,-2.0,6.5,/,/
SMILES,NR5A2 inv ag,NCOA3 inh,SRC1 inh,NCOA2 inhibitor,GalR3 antag,COUP-TFII inh,GalR3 conf,CNG parental
CCCCCCC12C(=Cc3cc(C)ccc31)c1ccccc1C(CC(=O)NCc1ccccc1)N2C(=O)OC (stereo not drawn),/,/,/,1.8,-3.8,-12.3,/,/
COc1ccc(NC(=O)C(c2ccc(C)cc2)N(C)C(=O)c2ccc(=O)[nH]c2)cc1 (stereo not drawn),-3.6,-9.5,-6.6,5.2,13.2*,-16.8,8.3,0.4
NC(=O)c1cc([N+](=O)[O-])ccc1NCc1ccc(F)cc1,-7.2,-52.0,-7.4,-16.8,-5.0,-0.7,/,/
CN(C(=O)c1ccc2c(c1)SC1=NS(=O)(=O)CCN12)C(c1ccccc1)c1ccccc1,-3.0,6.0,6.7,2.1,30.9*,-11.3,29.7*,0.1
CCCCC[C@@H](/C=C/C1C(=O)C=C[C@H]1C/C=C\CCCC(=O)O)OC(C)=O (stereo partly drawn),2.8,-26.6,-36.2,-8.5,99.9*,6.8,98.5*,0.1
Cc1cc(/C=N/n2c(COc3ccccc3)nc3ccccc3c2=O)c(O)c([N+](=O)[O-])c1,-9.0,17.4,-31.0,20.8,31.2*,-1.6,43.7*,-0.6
Cc1ccc2c(c1)C1C3CCC(C3)C1S(=O)N2 (stereo not drawn),12.1,11.4,-6.0,0.0,18.0*,-3.7,4.2,-0.1
CCCCN(Cc1cccs1)S(=O)(=O)c1ccc(-c2ccc(=O)[nH]n2)s1,-6.4,-8.3,-24.8,-9.7,21.8*,1.7,24.1*,0.1
COCCNC(=O)/C(C#N)=C/c1c(N2CC(C)OC(C)C2)nc2ccccn2c1=O (stereo not drawn),2.5,6.5,7.4,-8.1,24.7*,-19.9,-1.0,0.5
CCOc1cccc(C2C(C(=O)c3ccco3)=C(O)C(=O)N2c2nnc(C)s2)c1 (stereo not drawn),7.0,-4.3,-20.4,23.5,21.6*,-8.0,2.0,-0.1
COc1cc([N+](=O)[O-])cc(/C=N/NC(=O)c2cccnc2)c1O,-4.9,3.6,-16.2,-6.3,54.4*,-1.1,6.7,-0.3
CCCCNC(=O)C[C@@H]1C(=O)N2CCCC3=C2[C@@]1(C(=O)OC)CCCC3,/,/,/,8.8,/,2.0,/,/
CCOc1ccc(-n2c(SCC(=O)Nc3ccc4c(c3)OCCO4)nnc2-c2ccncc2)cc1,/,/,/,3.1,/,4.4,/,/
C[C@@H]1CN([C@H](C)CO)C(=O)c2ccccc2-c2ccccc2CO[C@@H]1CN(C)C(=O)Nc1ccccc1,/,/,/,6.7,-3.5,4.5,/,/
CC1(C)CC(NC(=O)C2CCN(S(=O)(=O)c3cccc(C(F)(F)F)c3)CC2)CC(C)(C)N1,-2.0,-0.9,-4.2,4.7,-3.7,3.3,/,/
COc1ccc(C)c(NC(=O)[C@@H]2CCCN2S(=O)(=O)c2cccc3cccnc23)c1,/,/,/,/,/,12.2,/,/
